High-throughput results: PubChem, National Center for Advancing Translational Sciences (NCATS)
ELG1 repair inh – inhibitors of ELG1-dependent DNA repair in HEK293T cells; HEK293T ELG1-luciferase reporter, luminescence, 16 h; DNA damage induced by 5-fluorouridine; hit rate 2.3% among 330,000; AID 504467; Potency, µM (highest dose often 46.1 µM), for the others: at the highest dose activity change, negative = inhibition, usual class: inhibitors; also: % is scaled to controls: 0 for no effect and ±100 for the full control effect; nearly all actives have a fitted effect of over 55% in size
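Cells (2,000 per well) received 5-fluorouridine plus test compound or DMSO and were incubated 16 hr at 37 °C, 5% CO2. Luciferase activity was read by luminescence 30 min after ONE-Glo addition; signal suppression marked inhibition of damage-induced ELG1 function.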
FLuc modulator – counter-screen for miR-21 project: firefly luciferase inhibitors or activators; P08659; purified FLuc, Km substrates, luminescence inhibition; Potency, µM (highest dose often 57.5 µM), for the others: top-dose activity change, negative = inhibition, usual class: inhibitors; hit rate 6.9% among 360,000; AID 588342;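 also: plate controls were vehicle for no effect and reference inhibitor for full effect; nearly all actives have a fitted effect of over 55% in size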
Target sequence (P08659 whole entry, looked up): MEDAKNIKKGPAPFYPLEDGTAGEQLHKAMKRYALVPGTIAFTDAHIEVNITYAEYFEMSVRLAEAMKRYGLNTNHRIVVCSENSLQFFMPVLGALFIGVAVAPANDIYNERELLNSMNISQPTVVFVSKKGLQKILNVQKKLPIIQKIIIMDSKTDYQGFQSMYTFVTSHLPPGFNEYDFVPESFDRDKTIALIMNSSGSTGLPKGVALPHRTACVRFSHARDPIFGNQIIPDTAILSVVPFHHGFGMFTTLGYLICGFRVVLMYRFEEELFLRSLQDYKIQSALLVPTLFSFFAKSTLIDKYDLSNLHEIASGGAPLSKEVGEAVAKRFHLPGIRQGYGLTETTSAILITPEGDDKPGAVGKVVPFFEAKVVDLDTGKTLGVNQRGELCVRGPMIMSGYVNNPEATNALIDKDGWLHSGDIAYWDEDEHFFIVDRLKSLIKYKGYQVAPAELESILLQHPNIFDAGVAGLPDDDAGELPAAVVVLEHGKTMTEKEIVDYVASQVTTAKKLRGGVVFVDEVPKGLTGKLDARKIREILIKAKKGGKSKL
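Biochemical qHTS of compounds, final roughly 60 µM downward over six points, against 10 nM purified firefly luciferase using Km concentrations of substrates (10 uM D-luciferin, 10 uM ATP) in Tris acetate pH 7.5 buffer; luminescence output.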
NPC1 promoter act – activators of NPC1 promoter. Huh7 NPC1 promoter luciferase reporter, 24 h. hit rate 2.4% among 320,000. Potency, µM (series often up to 9.22 µM), without a hit: at the top dose activation, actives largely listed as activators. AID 485313; also: % of control where 0% means no effect; nearly all actives have a fitted effect of over 60% in size
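Huh7 cells stably carrying NPC1 promoter–luciferase, plated in Opti-MEM with 10% FBS for 2 h, were exposed to compound in DMSO for 24 h at 37 °C; luciferase reagent was added for 10 min and luminescence read.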
Rab9 promoter act – activators of Rab9 promoter | Huh7 Rab9 promoter-luciferase reporter, luminescence, 24 h | Potency, µM (top dose mostly 9.22 µM), for the others: top-dose activation, negative = inhibition, most hits filed as activators | hit rate 2.8% among 320,000 | AID 485297; also: % of control where 0% means no effect; nearly all actives have a fitted effect of over 60% in size
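Luminescence read-out: Huh7 cells stably expressing Rab9-luciferase, treated 24 h with compound at 37 °C, then lysed with luciferase reagent for 10 min at ambient before reading.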
SMN2 splice enh – SMN2 splice variant enhancement; AID 1458; hit rate 2.8% among 210,000; HEK293 SMN2-luciferase splicing reporter, luminescence, 30-36 h; Potency, µM (top dose mostly 46.1 µM), without a hit: top-dose activity change, positive = activation, usual class: activators; also: % of control where 0% means no effect; nearly all actives have a fitted effect of over 55% in size
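HEK293 cells carry an SMN2 minigene-luciferase reporter in which exon 7 inclusion puts luciferase in frame. Cells were seeded at 2000 cells/well, attached for 10-12 hours, then exposed to compounds for 30-36 hours at 37C before ONE-Glo luminescence.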
ELG1 genotoxic – induces genotoxicity in HEK293T cells with luciferase-tagged ELG1; HEK293T ELG1-luciferase reporter, luminescence, 16 h; Potency, µM (highest dose often 46 µM), for inactives: at the top dose activity change, positive = activation, most hits filed as activators; hit rate 1.3% among 330,000; AID 504466; also: % of control where 0% means no effect; nearly all actives have a fitted effect of over 60% in size
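16 hr compound incubation (37 °C, 5% CO2) of HEK293T cells carrying luciferase-tagged ELG1; luciferase then measured by ONE-Glo luminescence after 30 min at RT.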
An asterisk follows results filed as active; u = inconclusive; x = no result given; [ ] = another dose, or the depositor's remark. Compounds with a hit are over-represented: about 9.2% of the library has one in this group of screens. Calls follow the shape of the dose curve; as a rule, active = well fitted curve in the direction sought with a large enough effect; inconclusive = small, poorly fitted or top-dose-only effect, or another doubt; inactive = no such curve, though single readings can be large; an effect the other way counts as inactive or inconclusive. Potency is read from the fitted curve at half-maximal effect.

SMILES | ELG1 repair inh | FLuc modulator | NPC1 promoter act | Rab9 promoter act | SMN2 splice enh | ELG1 genotoxic
CCC(=O)N1c2ccccc2CC1C(=O)NCCN1CCN(c2cccc(C)c2C)CC1 (stereo not given) | x | -2% | x | x | x | x
COCn1c(-c2ccc(OC)cc2)nc2ccccc21 | u | 6µM* | u | 2.5µM* | 14µM* | u
NS(=O)(=O)c1cccc(NC(=O)Nc2ccccc2)c1 | -6% | u | 8% | -1% | x | 0%
CCn1cnc2sc(C(=O)Nc3ccc4c(c3)OCO4)c(C)c2c1=O | u | 11µM* | u | 2.8µM* | 13µM* | 8.9µM*
Cc1ccc2nc(Cl)c(/C=C/C(=O)c3ccco3)cc2c1 | u | -23% | u | 3.5µM* | x | 16%
Nn1c(SCC(=O)N2CCOCC2)nnc1-c1cccnc1 | 15% | 6% | -2% | 1% | x | -1%
O=C(Cn1nc(-c2ccccc2)nc1-c1ccccc1)N1CCOCC1 | -3% | 0% | 4% | -3% | -5% | -3%
CC(C)(C)c1ccc(C(=O)NNC(=O)CCC(=O)Nc2ccccc2)cc1 | 7% | 3.4µM* | 11% | 6% | x | 17%
Cc1nnc(NC(=O)c2ccc3ccccc3c2)o1 | 17% | 24µM* | 4% | 11% | -13% | 2%
O=C(C1CC1)N1CCc2sccc2C1c1ccc(Cl)cc1 (stereo not given) | u | 8% | 0% | -1% | x | -6%
Cc1ccc(-c2cc(C(=O)NCc3ccco3)c3ccccc3n2)s1 | -13% | 12µM* | 1% | 5% | -14% | -4%
O=C(Nc1nc2ccc(Cl)cc2s1)c1ccco1 | u | 1.7µM* | 0.63µM* | 1.3µM* | 3.2µM* | u
Cc1onc(-c2ccccc2)c1C(=O)Nc1sc2c(c1C#N)CCC(C)C2 (stereo not given) | u | u | 0% | -3% | -14% | -6%
O=S(=O)(Nc1ccc(-c2cn3ccccc3n2)cc1)c1ccccc1 | u | 13µM* | 25% | 23% | x | u
Cc1nn2c(=O)cc(COC(=O)c3ccco3)nc2s1 | x | 0% | x | x | x | x
O=C(c1csnn1)N1CCC2(CC1)CCN(c1ncccn1)CC2 | x | x | x | x | -9% | x
N#C/C(=C/c1ccccc1Cl)c1nc(-c2cc3ccccc3oc2=O)cs1 | x | -7% | x | x | -6% | x
N=C1C(c2nc(-c3ccc(Cl)cc3)cs2)=C(O)CN1NC(=O)c1ccc(O)cc1 | u | u | 18% | 16% | x | 12%
COC(=O)c1ccc(NC(=O)Nc2ccc(F)c(Cl)c2)cc1 | u | 27µM* | 14% | 29% | -16% | 8%
O=[N+]([O-])c1ccc2[nH]c3nc4ccccc4nc3c2c1 | 2% | 2% | 27% | 8% | x | 0%
C=CCn1c(SCC(=O)Nc2ccc(S(N)(=O)=O)cc2)nnc1-c1cnccn1 | 10% | 0% | -1% | -4% | x | 0%
C=CCn1c(=O)c2c(nc3n2CCCN3Cc2ccccc2)n(C)c1=O | 6% | 0% | 2% | -1% | x | 0%
COc1ccccc1C(=O)N=c1sc2c(C)ccc(OC)c2n1C | 0% | 15µM* | u | 26% | x | u
Cc1ccn2cc(-c3ccc(S(=O)(=O)N4CCOCC4)cc3)nc2c1 | u | u | u | u | 8% | 7%
Cc1cc(NO)nc(-c2ccc(Br)cc2)n1 | u | 24µM* | u | 4.5µM* | 16µM* | u
SMILES | ELG1 repair inh | FLuc modulator | NPC1 promoter act | Rab9 promoter act | SMN2 splice enh | ELG1 genotoxic
COc1ccc(Cl)cc1Nc1ncnc2c1nc1n2CCCC1 | x | -13% | x | x | x | x
O=C(CNC(=O)c1ccc(F)cc1)N/N=C/c1cc(Br)ccc1OCc1ccccc1 | u | 2% | -3% | -5% | 9% | -6%
CCOC(=O)C1CCCN(C(=O)CNC(=O)c2nn(-c3ccc(OC)c(Cl)c3)c(=O)c3ccccc23)C1 (stereo not given) | u | 6.7µM* | -1% | 0% | x | -12%
Cc1noc(C)c1C(=O)Nc1nc2ccc(F)cc2s1 | u | 4.3µM* | 1.6µM* | 3.2µM* | x | u
COc1cc(CCC(=O)Nc2ccc(C)c(S(=O)(=O)N(C)C)c2)cc(OC)c1OC | 9.2µM* | 0% | -7% | -6% | -8%[1.84 µM] | -1%
CC(CC(=O)N1CCN(c2ccccc2)CC1)S(=O)(=O)c1ccc2c(c1)NC(=O)CO2 (stereo not given) | 10µM* | -2% | 8% | -11% | x | -13%
Fc1ccc(Nc2nc(N3CCOCC3)nc(N3CCOCC3)n2)cc1Cl | u | 0% | -7% | -3% | x | 11%
Cc1ccc(OCC(=O)NC(=S)Nc2ccc(S(=O)(=O)Nc3cc(C)on3)cc2)c(Br)c1 | 16% | 1.5µM* | 0% | -5% | x | 4%
COc1cc(CCC(=O)Nc2c(C(=O)N3CCN(c4ccccc4)CC3)oc3ccccc23)on1 | u | 1% | 2% | -6% | x | -10%
Brc1ccc(-c2nnc(-c3cccc(Br)c3)o2)cc1 | 11% | 9.5µM* | 3.2µM* | -34% | 23% | 19%
COC(=O)N1CCCc2cc(S(=O)(=O)NCc3ccccc3)ccc21 | x | -10% | x | x | -6% | x
COc1ccccc1NC(=O)/C=C1\NC(=O)CS1 | 15% | -15% | -2% | 1% | 22% | 5%
CSc1cccc(NC(=O)C2CC(=O)N(Cc3ccccc3)C2)c1 (stereo not given) | 15% | -1% | 0% | 3% | x | 4%
CCN(CC(=O)Nc1ccccc1SC)Cc1nc2ccccc2c(=O)[nH]1 | 4% | 6% | 0% | -17% | x | -3%
O=C(Nc1ccc(Cl)cn1)c1cc2ccccc2o1 | u | 1.9µM* | 3.5µM* | 1.8µM* | 7.9µM* | 0.82µM*
Cc1ccc(C(=O)Nc2ccc(N3CCN(C)CC3)cc2)cc1C | u | 3.4µM* | 0.79µM* | 0.71µM* | x | 1.8µM*
Cc1nc(NC(=O)c2ccccc2)sc1-c1csc(Nc2ccc(Cl)cc2)n1 | u | 8.5µM* | -5% | -6% | -29% | 1%
Cc1cc2oc3c(c(=O)c2cc1C)C(c1ccc(C(C)C)cc1)N(c1nc(C)c(C)s1)C3=O (stereo not given) | x | 1% | x | x | 5% | x
